Screens deposited in PubChem by National Center for Advancing Translational Sciences (NCATS).
This is a sample that favours compounds with a hit; in the whole collection about 2.4% have one here.
D2 antagonist: antagonizes the human D2 dopamine receptor; P14416; HEK293 TREx D2 cells, calcium flux, dopamine EC80; inhibition, % at 10 µM; 340,000 compounds, 2% hits; in the data active = inhibition above about 30%; inactive = below that, where a call was filed; note: 0% is about no effect
Target sequence (P14416 whole entry, looked up): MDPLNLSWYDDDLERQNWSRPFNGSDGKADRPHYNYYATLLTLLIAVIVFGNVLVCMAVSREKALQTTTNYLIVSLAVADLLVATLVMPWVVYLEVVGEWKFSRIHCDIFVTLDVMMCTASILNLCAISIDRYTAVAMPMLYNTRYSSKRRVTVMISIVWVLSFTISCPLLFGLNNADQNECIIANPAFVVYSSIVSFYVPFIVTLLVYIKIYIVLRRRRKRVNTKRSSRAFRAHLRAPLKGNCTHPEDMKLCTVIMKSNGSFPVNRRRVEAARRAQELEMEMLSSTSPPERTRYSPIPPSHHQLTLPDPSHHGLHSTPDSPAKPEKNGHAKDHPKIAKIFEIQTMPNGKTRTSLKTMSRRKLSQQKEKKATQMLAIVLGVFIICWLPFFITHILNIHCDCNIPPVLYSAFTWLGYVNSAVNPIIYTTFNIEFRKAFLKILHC
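Compounds are added to dye-loaded, induced HEK293 T-REx cells coupled to calcium release via D2; after a 3 min kinetic read an EC80 dopamine stimulus is given and fluorescence is recorded for 3 more min.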
D2 PAM-1: positive allosteric modulators of human D2 dopamine receptor; DiscoveRx D2 beta-arrestin cells, luminescence, 90 min; 100% = 57 uM dopamine signal; potentiation, % (concentration not given with the values); 360,000 compounds, 0.23% hits; AID 624464; in the data active = potentiation above about 50%; inconclusive = mostly about 30% to 49%
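PathHunter beta-arrestin assay in DiscoveRx D2 cells. Compounds were added with an EC20 of dopamine (50 nM final) for 90 min at 37 deg C. Luminescence was read 1 h after detection reagent, with 57 uM dopamine as the EC100 control.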
D2 ag-1: agonists of human D2 dopamine receptor; 340,000 compounds, 0.53% hits; HEK293 T-REx D2 cells, calcium flux agonist mode; P14416; activation, % at 2 µM; AID 485358;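 active = activation over 3 SD above normal in the single-dose calcium agonist read, cut at about 30% in these data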; note: 0% is about no effect
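Calcium-flux readout, 1 cycle/sec over 180 s following compound pin transfer, in inducible HEK293 Trex D2 cells (force-coupled); dopamine controls included. Positive calcium responses during this window marked compounds as potential agonists.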
D2 PAM-2: positively modulates the human D2 dopamine receptor allosterically; P14416; HEK293 T-REx D2, calcium flux, EC20 dopamine potentiation; potentiation, % at 10 µM; 340,000 compounds, 0.34% hits;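 active = potentiation over 3 SD above the plate norm, cut at about 30% in these data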; note: 0% is about no effect
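Tetracycline-induced Hek293 Trex D2 cells, force-coupled to calcium, loaded with no-wash calcium dye. Compound added with 180 s kinetic read for agonism, then EC20 dopamine and a further 180 s read for potentiation.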
D2 ag-2: activates the human D2 dopamine receptor; DiscoveRx PathHunter D2 beta-arrestin, luminescence, 90 min; 100% = 57 uM dopamine signal; activation, % (test concentration not listed); 360,000 compounds, 0.084% hits; AID 624465; in the data active = activation above about 40%; inconclusive = between about 15% and that limit
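Agonist mode: compounds alone added to overnight-plated D2 PathHunter cells for 90 min at 37 C, with 57 uM final dopamine (EC100) defining full response. Beta-arrestin recruitment detected by chemiluminescent reagent, read after 1 h at ambient temperature.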
D3 ag: D3 receptor agonism confirmed, beta-arrestin readout. DiscoveRx D3 beta-arrestin cells, luminescence, 90 min. shares compounds with D2 ag-1. Potency, µM (doses to about 76.9 µM), for inactives: at the top dose activation, hits mostly activators. 2,300 compounds, 4% hits. AID 720506;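 note: potency is the fitted concentration of half-maximal effect; 100% = dopamine control response; nearly all actives have a fitted effect of over 70% in size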
D2 ag-3: activates human D2 dopamine receptor in D3 counterscreen; DiscoveRx PathHunter D2 beta-arrestin, luminescence, 90 min; response scale: percent relative to full dopamine signal; shares compounds with D2 ag-1; 2,300 compounds, 5.9% hits; Potency, µM (top dose mostly 76.9 µM), for the others: top-dose activation, hits mostly activators; note: potency is the fitted concentration of half-maximal effect; % of control where 0% means no effect; nearly all actives have a fitted effect of over 70% in size
Starred values were filed as active, the others as inactive. Unless noted, calls come from the whole dose curve; as a rule, active = well fitted activation curve with a large enough effect; inconclusive = small, poorly fitted or top-dose-only effect; inactive = flat fitted curve, though single readings scatter.

`Nc1ncnc2c1ncn2C1OC(C(=O)NC2CC2)C(O)C1O` (stereo not given) gave D2 antagonist 6, D2 PAM-1 -5, D2 ag-1 0, D2 PAM-2 20, D2 ag-2 1, D3 ag 2% and D2 ag-3 -7%.
COc1ccccc1CN1CCCC(N2CCN(c3ccccc3OC)CC2)C1 (stereo not given) was read as D2 antagonist -6, D2 PAM-1 -3, D2 ag-1 1, D2 PAM-2 -14 and D2 ag-2 -3.
`CCC(C(=O)Nc1cc(OC)ccc1OC)n1nc(-c2ccccc2)c2c(c1=O)CCCC2` (stereo not given) gave D2 ag-1 16 and D2 PAM-2 3.
CNc1nc(N)c([N+](=O)[O-])c(Nc2cccc(F)c2)n1 was read as D2 antagonist 3, D2 PAM-1 -8, D2 ag-1 14, D2 PAM-2 9, D2 ag-2 -1, D3 ag -4% and D2 ag-3 -4%.
For COc1ccccc1NC(=S)N1CCN(c2ccccn2)CC1 the results were D2 PAM-1 -9, D2 ag-2 1, D3 ag -2% and D2 ag-3 6%.
O=C(Nc1ccc(N2CCOCC2)cc1)c1ccc(S(=O)(=O)N2CCCCC2)cc1 was read as D2 antagonist 4, D2 PAM-1 -15, D2 ag-1 2, D2 PAM-2 -10, D2 ag-2 -2, D3 ag -2% and D2 ag-3 -1%.
`O=C(Cn1ncc2c([nH]c3ccccc32)c1=O)NCCCN1CCN(c2ccccc2)CC1` gave D2 antagonist 103*, D2 PAM-1 -27, D2 ag-1 -1, D2 PAM-2 -2, D2 ag-2 inconclusive, D3 ag 13% and D2 ag-3 inconclusive.
For COc1ccc(S(=O)(=O)N2CCC(N3CCCCC3)CC2)cc1 the results were D2 antagonist -11, D2 PAM-1 -17, D2 ag-1 0, D2 PAM-2 -5 and D2 ag-2 -4.
For CCc1ccc(NC(=O)CCCc2nnc3n(C(C)CC)c(=O)c4sccc4n23)cc1 (stereo not given) the results were D2 ag-1 2 and D2 PAM-2 1.
`O=C(c1noc2c1CCCC2)N1CCCC(N2CCN(c3ccccc3F)CC2)C1` (stereo not given) gave D2 antagonist 15, D2 PAM-1 -20, D2 ag-1 41*, D2 PAM-2 -14, D2 ag-2 2, D3 ag 1% and D2 ag-3 6%.
O=C1C=C(c2ccccc2)C[C@@H](c2ccc(Cl)cc2)C1 was read as D2 antagonist 11, D2 PAM-1 -5, D2 ag-1 1, D2 PAM-2 4, D2 ag-2 5, D3 ag -8% and D2 ag-3 -2%.
`COc1ccccc1CCNC(C)CCc1ccc(O)cc1` (stereo not given) gave D2 antagonist 3, D2 PAM-1 -2, D2 ag-1 41*, D2 PAM-2 -18, D2 ag-2 0, D3 ag inconclusive and D2 ag-3 6%.
O=S(=O)(c1ccccc1)c1nc(-c2cccs2)oc1SCc1ccccc1Cl was read as D2 ag-1 2 and D2 PAM-2 -3.
`O=C(CCC1CCCC1)NNC(=O)c1ccc(F)cc1` gave D2 antagonist -5, D2 PAM-1 3, D2 ag-1 -1, D2 PAM-2 1, D2 ag-2 -7, D3 ag -11% and D2 ag-3 -1%.
`CC(=O)N1CCC(N2CCN(c3ccccc3F)CC2)CC1` gave D2 antagonist 71*, D2 PAM-1 2, D2 ag-1 75*, D2 PAM-2 -20, D2 ag-2 41*, D3 ag inconclusive and D2 ag-3 inconclusive.
`O=C(O)CCSc1ccc([N+](=O)[O-])cc1[N+](=O)[O-]` gave D2 PAM-1 2, D2 PAM-2 -4, D2 ag-2 14, D3 ag inconclusive and D2 ag-3 6%.
For Cc1ccc(CNC(=O)c2cccc3c2C(=O)c2ccc(N4CCOCC4)cc2S3(=O)=O)cc1 the results were D2 antagonist -4, D2 PAM-1 3, D2 ag-1 2, D2 PAM-2 2, D2 ag-2 -8, D3 ag -2% and D2 ag-3 -2%.
CC(=O)NCCC(=O)Nc1cc(S(=O)(=O)N2CCCCC2)ccc1N1CCCCC1 was read as D2 antagonist 15, D2 PAM-1 -5, D2 ag-1 1, D2 PAM-2 -1, D2 ag-2 0, D3 ag 8% and D2 ag-3 1%.
`CCN1CCN(C(=O)c2ccc3c(c2)N(Cc2ccc(Cl)cc2)C(=O)c2ccccc2S3(=O)=O)CC1` gave D2 PAM-2 -23.
Screening O=C(Nc1ccc(C(=O)NCCCN2CCN(c3ccc(F)cc3)CC2)cc1)C1=CSCCO1 returned D2 antagonist 69*, D2 PAM-1 -52, D2 ag-1 69*, D2 PAM-2 -25, D2 ag-2 11, D3 ag -14% and D2 ag-3 25%.
Screening CC(CCc1ccccc1)NCC(O)c1ccc(O)c(C(N)=O)c1 (stereo not given) returned D2 antagonist 67*, D2 PAM-1 -2, D2 ag-1 72*, D2 PAM-2 -27, D2 ag-2 3, D3 ag 4% and D2 ag-3 inconclusive.
For O=C(CCc1nnc2n(Cc3ccc(F)cc3)c(=O)c3ccccc3n12)N1CCN(c2ccccn2)CC1 the results were D2 antagonist 12, D2 PAM-1 -6, D2 ag-1 53*, D2 PAM-2 -27, D2 ag-2 -5, D3 ag -13% and D2 ag-3 -8%.
For Cc1[nH]nc2c1C1(CCN(Cc3ccccc3)CC1)C(C#N)=C(N)O2 the results were D2 PAM-1 -7, D2 ag-2 6, D3 ag -1% and D2 ag-3 -7%.
CCOC(=O)C(NC(C)=O)(OCc1ccccc1)C(F)(F)F (stereo not given) was read as D2 antagonist -7, D2 PAM-1 4, D2 ag-1 67*, D2 PAM-2 -20, D2 ag-2 1, D3 ag 1% and D2 ag-3 -3%.
`COc1cccc(-n2c(CN3CCN(c4ccccn4)CC3)nc3ccc([N+](=O)[O-])cc3c2=O)c1` gave D2 antagonist 7, D2 PAM-1 -10, D2 ag-1 28, D2 PAM-2 -17, D2 ag-2 -1, D3 ag -3% and D2 ag-3 3%.
`CC(=O)N1CCN(C(=O)COC(=O)COc2c(C)cc(C)cc2C)CC1` gave D2 antagonist 21, D2 PAM-1 -10, D2 ag-1 -1, D2 PAM-2 2, D2 ag-2 0, D3 ag -5% and D2 ag-3 -1%.
`CN(c1ccc(C(=O)N2CCN(Cc3ccccc3)CC2)cc1)S(=O)(=O)c1ccccc1` gave D2 antagonist 61*, D2 PAM-1 10, D2 ag-1 67*, D2 PAM-2 -24, D2 ag-2 inconclusive, D3 ag 2% and D2 ag-3 inconclusive.
For COc1ccc(NC(=O)c2ccc(CN3CCN(c4ccccc4)CC3)cc2)cc1OC the results were D2 antagonist 71*, D2 PAM-1 -6, D2 ag-1 60*, D2 PAM-2 -22, D2 ag-2 inconclusive, D3 ag 10% and D2 ag-3 inconclusive.
For O=C(c1cccs1)N1CCN(CCCc2ccccc2)CC1 the results were D2 antagonist 59*, D2 PAM-1 -10, D2 ag-1 36*, D2 PAM-2 -13, D2 ag-2 2, D3 ag 15% and D2 ag-3 9%.
